# Assay results taken from PubChem BioAssay AID2326 (National Center for Advancing Translational Sciences (NCATS), 2010).
# The campaign covered roughly 270,000 compounds. About 1,100 (0.41%) were called active. Another 3% or so got no clear call; they are omitted. This is one part of a sample in which actives are shown more often than they occur. Calls come from the whole dose curve.
# Assay: qHTS Assay for Inhibitors of Influenza NS1 Protein Function; note: actives are rising curves; nearly all actives have a fitted effect of over 50% in size
# Settings: series mostly up to 46.1 µM; activity, positive = more growth: at the top concentration
# Source text: NIH Chemical Genomics Center [NCGC]
# NIH Molecular Libraries Probe Centers Network [MLPCN]
# Assay Submitter (PI): Daniel Engel
# Influenza is a world-wide public health problem and emerging forms of the virus have the potential to cause a pandemic of equal or greater magnitude to the outbreaks recorded in 1918, 1957 or 1968. Vaccine development is proceeding and there also exist two classes of anti-influenza compounds. However these therapeutic modalities are neither fully effective nor widely enough available to fulfill global needs. In addition their potential usefulness against newly emergent strains is not known. Efforts are needed to develop novel agents against influenza virus, including broad-spectrum agents. Identification of small molecules that inhibit NS1 function either directly or by interfering with specific cellular pathways may be a key to increasing our defense against the virus.
# We have miniaturized and optimized a cell based assay in which NS1 from influenza A is expressed in the budding yeast S. cerevisiae. NS1 is a multi-functional protein that counters the host innate immune response and facilitates viral versus cellular gene expression. Expression of NS1 causes a pronounced slow growth phenotype in yeast due to its intrinsic molecular activities. Small molecules that suppress the slow growth phenotype can be identified by a straightforward growth recovery assay using optical density (OD) as the measurement. The same yeast strain not expressing NS1 was used as positive control in the yeast growth recovery assay.
# The yeast S. cerevisiae control and NS1 expressing cells were kindly supplied by laboratory of Dr. Daniel Engel, University of Virginia. Yeast starter cultures were stored in single use aliquots at -80C.
# 1. Yeast culture medium per liter: 1.2 g Yeast Nitrogen Base (w/out amino acids and Ammonium Sulphate), 5.0g Ammonium Sulphate, 0.77g -URA DO (drop-out) Supplement, adjust pH to 6.0. Adjust to 2% glucose prior to inoculating with yeast.
# 2. Yeast assay medium: 1.2 g Yeast Nitrogen Base (w/out amino acids and Ammonium Sulphate), 5.0g Ammonium Sulphate, 0.77g -URA DO (drop-out) Supplement, adjust pH to 6.0. Adjust to 2% D-galactose prior to inoculating with yeast.
# 1. Inoculate 100 mls of yeast culture medium with 1 ml of frozen yeast aliquote. Incubate overnight at 30C, 250RPM.
# 2. Harvest overnight culture at 4000 RPM and wash pellet with 15 mls H2O 3x.
# 3. Re-suspend washed pellet in 10 mls of yeast assay medium.
# 4. Prepare a 1:100 dilution of re-suspended culture in yeast assay medium.
# 5. Dispense 3.5 ul per well of reagents in step 4 in columns 2-48 in a black clear bottom 1536 well plate.
# 6. Dispense 3.5 ul per well of yeast assay medium in column 1 only.
# 7. Transfer 23 nl of compound per well.
# 8. Dispense 3.5 ul per well of yeast assay medium in columns 1-48.
# 9. Read plate using Viewlux protocol for optical density 600 (OD600) using excitation filter 600nm.
# Potency is the fitted concentration of half-maximal effect.
SMILES,"activity, positive = more growth",Potency
O=C(Nc1ccccc1)c1ccc2c(c1)OCCCO2,-89.8% (inactive),
O=C1/C(=C/c2ccc(F)cc2)SC(=S)N1CCCC(=O)N1CCCCC1CCO (configuration not stated),-51.5% (inactive),
CC(C)OC(=O)c1c(NC(=O)c2ccco2)sc2c1CCCC2,-1.83% (inactive),
CSc1nccc(NC(=O)c2ccc(C(C)(C)C)cc2)n1,-43.5% (inactive),
COC(=O)CN1C(=O)C(C)(C)Oc2ccc(C(=O)Nc3cccc(OC)c3)cc21,-9.9% (inactive),
CN(C)c1ccc(/C=C/C(=O)c2ccc(C(C)(C)C)cc2)cc1[N+](=O)[O-],,12.6 µM (active)
Cc1nonc1C1CCCN1C(=O)c1cc(COc2cccc(C(F)(F)F)c2)on1 (configuration not stated),1.92% (inactive),
CCCc1[nH]nc2c1C(c1ccc(Br)s1)C(C#N)=C(N)O2 (configuration not stated),,2.51 µM (active)
Cc1ccccc1C(OCC(O)CN1CCCCC1CCO)c1ccccc1 (configuration not stated),,4.47 µM (active)
Cc1cccc(NC(=S)NCCc2ccc(Cl)cc2)c1C,-49.7% (inactive),
COC(=O)c1c(NC(=O)CCCC(=O)O)sc2c1CCCCC2,-1.9% (inactive),
CC(=O)N1c2ccc(S(=O)(=O)N3CCCC(C(=O)Nc4cccc(F)c4)C3)cc2CC1C (configuration not stated),9.5% (inactive),
O=c1c2cc(Br)ccc2nc(-c2cccc(Cl)c2)n1O,-81% (inactive),
O=S1(=O)CCOC[C@H](CC2CCCCC2)N1Cc1ccc(F)cc1,-5.09% (inactive),
CSc1nnc(NC(=O)c2nc(S(=O)(=O)Cc3ccc(C)cc3)ncc2Cl)s1,9.05% (inactive),
CSc1ccccc1OCc1cc(C(=O)N2C[C@H]3CC[C@H]2C3)no1,-47% (inactive),
Cc1cccc(C(=O)NC(=S)N(C)C2CCCCC2)c1,-54.8% (inactive),
O=[N+]([O-])c1ccc(NC(=S)N2CCN(c3ccccn3)CC2)cc1,-11.2% (inactive),
Cc1cc(C)nc(NC(=O)C(C)N2C(=O)c3ccccc3C2=O)n1 (configuration not stated),3.33% (inactive),
O=C(NCCCN1CCOCC1)c1ccc2c(c1)N(Cc1cccc(F)c1)C(=O)c1ccccc1S2,2.04% (inactive),
Cn1c(CSCC(=O)Nc2ccccc2)nnc1SCc1ccccc1,-3.56% (inactive),

SMILES,"activity, positive = more growth",Potency
CCCCNC(=O)N(O)C1N(/N=C/c2ccccc2O)C(=S)SC1(C)C (configuration not stated),-46% (inactive),
CCN(CC(=O)Nc1ccc(C)c(S(=O)(=O)N(C)C)c1)Cc1ccccc1,-2.09% (inactive),
COc1ccc(C(=O)CC(=O)c2ccc(C)cc2)c(O)c1,-8.33% (inactive),
O=C(NC(=S)Nc1ccc(Cl)cc1Cl)C1CC1,-10.3% (inactive),
CC(C)n1c(COc2ccccc2)nc2ccccc21,-47.3% (inactive),
CNC(=O)c1sc(Nc2ccc(OCc3ccccc3)cc2)nc1C,-6.93% (inactive),
O=S(=O)(c1ccc(OCC(O)CN2CCN(c3ccccc3Cl)CC2)cc1)N1CCOCC1 (configuration not stated),,1.26 µM (active)
Cc1ccc(S(=O)(=O)Nc2ccccc2CNc2c(C)n(C)n(-c3ccccc3)c2=O)cc1,-70% (inactive),
COc1ccc(NCCc2ccccn2)cc1,-5.94% (inactive),
CC1(C(=O)NNC(=S)NCC2CCCO2)CC1(Cl)Cl (configuration not stated),-1.43% (inactive),
C/C=C/C(=O)Nc1nnc(C(C)C)s1,-1.95% (inactive),
COc1ccc(CN(C)C(=O)Cc2c[nH]c3ccccc23)c(OC)c1OC,-6.55% (inactive),
O=C(Nc1nnc(C2=COCCO2)o1)c1ccc([N+](=O)[O-])s1,-17.1% (inactive),
COc1ccc(C2CC(c3cccs3)=NN2C(=O)CCC(=O)O)cc1OC (configuration not stated),19.5% (inactive),
CN1CCN(C(=O)COc2ccc(C(C)(C)C)cc2Br)CC1,,3.98 µM (active)
CCOC(=O)CC1(NC(=O)c2cc(COc3cncc(Cl)c3)on2)CCCCC1,-17.2% (inactive),
Cc1nonc1NC(=O)c1oc2ccccc2c1C,-9.93% (inactive),
CCc1ccccc1S(=O)(=O)Cc1ccc(C(=O)NCCc2ccccc2)o1,5.46% (inactive),
Cc1ccc(-c2ccc(=O)n(CC(=O)NCCCN3CCCCC3)n2)cc1,,3.55 µM (active)
O=C(Nc1ncc([N+](=O)[O-])s1)C1COc2ccccc2O1 (configuration not stated),-114% (inactive),
COCn1c(COc2ccccc2)nc2ccccc21,-9.61% (inactive),

SMILES,"activity, positive = more growth",Potency
COc1ccc(CNC(=O)C(c2ccc(O)cc2)N(Cc2ccco2)C(=O)c2snc(C(N)=O)c2N)cc1 (configuration not stated),12.4% (inactive),
O=C(/C=C/c1ccco1)NC(=S)Nc1ccccc1Br,13.4% (inactive),
COc1ccc(C(=O)/C=C/c2cccnc2)c(OC)c1,-15.2% (inactive),
CCC(C)c1ccc(NC(=S)N2CCCC2)cc1 (configuration not stated),-46% (inactive),
Cc1cc(=O)[nH]c(SCc2cccc(F)c2)n1,-3.47% (inactive),
NC(=O)CSC1=Nc2ccccc2C2=NC(CCC(=O)NCc3ccc(F)cc3)C(=O)N12 (configuration not stated),-1.66% (inactive),
Cc1cnc(NC(=O)c2ccc(Cl)nc2)s1,-1.39% (inactive),
O=C(CNC(=O)c1ccc(F)cc1)c1ccccc1,8.64% (inactive),
CCCOC1CCCN(C(=O)c2cc(COc3cncc(Cl)c3)on2)C1 (configuration not stated),-16.5% (inactive),
CCCc1[nH]nc2c1C(c1c(C)nn(-c3ccccc3)c1Cl)C(C#N)=C(N)O2 (configuration not stated),5.69% (inactive),
O=C(O)CC(CC(=O)N1CCOCC1)c1ccccc1 (configuration not stated),4.06% (inactive),
Cc1cccc(NC(=O)c2ccc3c(=O)n(CC4CCCO4)c(=S)[nH]c3c2)c1 (configuration not stated),-0.15% (inactive),
Cn1c(=O)c(=O)n(C)c2cc(S(=O)(=O)CCC(=O)N3CCCCC3)ccc21,6.48% (inactive),
COc1ccc(C(=O)NC(=S)N2CCCCC2c2cccnc2)cc1OC (configuration not stated),-12% (inactive),
O=C(Nc1nnc(C2CC2)s1)c1cc(Cl)sc1Cl,-23.7% (inactive),
Cn1c(Cc2cccs2)nnc1SCC(=O)Nc1ccccc1,11.6% (inactive),
CC(=O)Nc1ccc(S(=O)(=O)Nc2cc(C)cn(Cc3ccc(C)cc3)c2=O)cc1,-9.21% (inactive),
c1ccc(Nc2nc(N3CCOCC3)c3ccccc3n2)cc1,-30.2% (inactive),
COC(=O)C1=C(C)N=C2SC(C)C(=O)N2C1/C=C/c1ccccc1 (configuration not stated),,11.2 µM (active)
Cc1cccc(N=C2NN=C(c3c[nH]c4ccccc34)CS2)c1,,14.1 µM (active)
